# Measured values taken from PubChem BioAssay AID1259343 (VanderVen Lab, College of Veterinary Medicine, Cornell …, 2017).
# Out of some 6,200 compounds screened, about 2,900 (47%) were called active. So high a share suggests a set chosen from earlier hits. The list shows a part of the results. Unmarked numbers belong to inactive results. Rule as the data show it: active = inhibition above about 50%; inactive = the rest.
# Assay: Mycobacterium tuberculosis growth inhibition, primary screen (AID 1259343)
# Conditions: inhibition: at 10 µM, hits give high values; outcome: 10 uM
row,Compound,inhibition
1,CC[n+]1c(C)csc1Nc1ccc(N=Nc2ccccc2)cc1,-14.7%
2,O=S(=O)(Nc1ccc(F)cc1F)c1cccc(F)c1,-36.4%
3,O=C1NC(=O)/C(=C/c2csc(-c3ccccc3)n2)S1,59.2% (active)
4,CC(=NNc1ncc(Cl)cc1Cl)c1ccc(Cl)s1,30.7%
5,Cc1cc(OCC(O)CN(Cc2ccccc2)C(C)(C)C)ccc1[N+](=O)[O-] (centres undefined),0.53%
6,O=C(O)c1oc2ccc(Cl)cc2c1-n1cccc1,90.5% (active)
7,Fc1ccc(OCc2nnc(-c3ccc(Br)cc3)o2)cc1,-26.1%
8,Cn1c(=O)c([N+](=O)[O-])c(N2CCN(CCOc3ccc(Cl)cc3)CC2)c2ccccc21,38.3%
9,O=C(CSc1ncnc2c1nnn2Cc1ccccc1F)OCc1ccccc1,-8.15%
10,O=C(CN1C(=O)CC2(CCCC2)C1=O)c1ccc(Cl)s1,-28.2%
11,CCOC(=O)COc1ccc(C)cc1C(=O)c1cnc2c(c1)COc1ccccc1-2,61.1% (active)
12,Nc1[nH]n(-c2ccccc2)c(=O)c1N=Nc1cccc2ccccc12,56.7% (active)
13,Fc1ccc(C2CCCN2Cc2nc(-c3ccc4c(c3)OCO4)no2)cc1 (centres undefined),62.2% (active)
14,Cc1sc2nc[nH]c(=S)c2c1C,88.8% (active)
15,c1csc(COc2ccc3c(C4CC4)noc3n2)c1,82.4% (active)
16,CCNC(=O)CSc1nnc(-c2ccccc2)o1,92.3% (active)
17,N#Cc1ccccc1Cn1nnc(-c2ccccc2)n1,-34.2%
18,Cc1cc(C(=O)N2CCC(N3CCCC(C(=O)N4CCOCC4)C3)CC2)no1 (centres undefined),-0.96%
19,Cc1ccc(C(=O)C(C#N)C(=O)C2CCCC(C(F)(F)F)C2)s1 (centres undefined),101% (active)
20,O=C(CCNc1ccc(-c2ccccc2)cc1)N1CCn2cncc2C1,92.2% (active)
21,CC(NCc1ccc(C(C)(C)C)cc1)c1ccc(S(C)(=O)=O)cc1 (centres undefined),59.5% (active)
22,O=C(Nc1cccc(-c2cscn2)c1)C1CCN(Cc2cccc(-c3ccco3)c2)CC1,86.2% (active)
23,Clc1ccc(C2CC(c3ccc(Cl)cc3)n3nnnc3N2)cc1 (centres undefined),66.5% (active)
24,COc1cccc(-c2ccccc2NC(=O)C2CCN(Cc3cccc4cccnc34)CC2)c1,inactive
25,CCCCOC(=O)Nc1cc(C)c(Cl)cc1OC,45.3%
26,CC(C)CNC(=O)c1c(O)nc2sccn2c1=O,55.9% (active)

row,Compound,inhibition
1,CN(C)c1cccc(-c2nc3cc(N)ccc3o2)c1,30.8%
2,C=CCN=c1scc(-c2ccc(Cl)c(Cl)c2)n1N=Cc1cccnc1,68.1% (active)
3,O=C(CC12CC3CC(CC(C3)C1)C2)N=C1N=C2C=CC=CN2Cc2ccccc21,-15.7%
4,Cc1cc(=O)[nH]c(-n2nc(C3CC3)cc2NC(=O)c2ccc(F)cc2)n1,99.8% (active)
5,Cc1[nH]n(-c2cccc(Cl)c2)c(=O)c1C=NCCc1ccccc1,72.9% (active)
6,OC(c1ccc(Cl)c(F)c1)c1ncc(-c2cccc(F)c2)[nH]1 (centres undefined),36.1%
7,CC(=O)N1CCc2cc(-c3nc(COc4ccccc4)sc3C)ccc21,37.8%
8,O=c1ccc(-c2ccc(F)cc2)nn1Cc1ccc(C(F)(F)F)cc1,20%
9,COc1c2ccccc2nc2occc12,89.7% (active)
10,COc1ccc(OCCSc2nnc(-c3ccc(OC)c(OC)c3)o2)cc1,91.1% (active)
11,S=c1[nH]c(-c2ccccc2)c(-c2ccccc2)[nH]1,18.6%
12,CC(NC(=O)c1cccs1)c1ccc(C(F)(F)F)cc1 (centres undefined),69.9% (active)
13,CCc1cc(=O)[nH]c(-n2nc(C)cc2NC(=O)c2cccc(OC)c2OC)n1,102% (active)
14,Cc1cn2nc(NC3CCCCCCC3)sc2n1,-9.07%
15,CN[C@@H]1C[C@@H](c2ccc(Cl)c(Cl)c2)c2ccccc21,48%
16,CC1=NN(c2nc(C)cc(C)n2)C(=O)C1Cc1ccccc1Cl (centres undefined),-7.67%
17,CCCCSc1n[nH]c(=S)s1,-27%
18,COc1cc2c(cc1OC)CN(C(=O)CCl)CC2,83.7% (active)
19,CNC(=S)Nc1ccc(Nc2ccccc2OC)cc1,72.1% (active)
20,CC1CCN(CC(=O)Nc2ccc([N+](=O)[O-])cc2)CC1,8.26%
21,CC1(C)C2CCC1(C)C(Nc1ncnc3sccc13)C2 (centres undefined),41.4%
22,O=C(COc1cccc(F)c1)N1CCC(c2ccc(O)cc2)CC1,39.3%
23,O=C(CSc1ncnc2sc3c(c12)CCC3)N1CCCC1,18.6%
24,OCC#CCSc1ncnn1-c1ccccc1,-60.2%
25,CSc1ccc(NC(=O)CN(C)Cc2ccc3c(c2)OCO3)cc1,72.3% (active)
26,O=[N+]([O-])c1cc(S(=O)(=O)Nc2ccc(Br)cc2)ccc1Cl,66.2% (active)

row,Compound,inhibition
1,COC(=O)c1ccccc1NC(=O)c1cc(-c2cccs2)n(C2CCS(=O)(=O)C2)n1 (centres undefined),42.9%
2,Cc1ccc(C)c(C(C)CNC(=O)c2cnccn2)c1 (centres undefined),21.5%
3,O=c1c(-c2ccccc2)c1-c1ccccc1,86.5% (active)
4,Cc1ccc(Cn2nnc3c(SCc4cccnc4)ncnc32)cc1,58.1% (active)
5,O=c1[nH]cc(F)c(=O)[nH]1,67.9% (active)
6,Cc1noc(C)c1CN1CCN2C=C(C(=O)Nc3ccc(-n4cccc4)cc3)OC2=NC1=O,30.7%
7,O=C(CNc1ccc(Cl)cc1F)N1CCCc2ccccc21,50.7% (active)
8,CCCNC(=O)CSc1nc2ccccc2o1,-21.7%
9,Cc1ccc(OCCN(C)Cc2nc(-c3cccc(Cl)c3)no2)cc1,35%
10,CCc1ccc(C(C)NC(=O)CCl)cc1 (centres undefined),68.1% (active)
11,Cc1cc(C)nc(SCc2cc(=O)n3[nH]c(C)c(-c4ccccc4)c3n2)n1,100% (active)
12,Cc1ccc(C)c(Nc2nc(-c3ccc([N+](=O)[O-])cc3)cs2)c1,15.3%
13,C=CCNC(=S)NN=C1CCC=C1CCCCC,21.5%
14,CC1CC(=NNc2nc3ccccc3s2)CC(C)(C)C1 (centres undefined),23.3%
15,COCC(=O)Nc1nc2cc(C(F)(F)F)ccc2n1Cc1ccco1,62.6% (active)
16,Cc1nc(C)c(-c2csc(Nc3cccnc3)n2)s1,35.7%
17,CCc1nc(C)c(-c2nc(CCc3ccccc3)no2)s1,49.3%
18,Fc1cccc(NCCc2ccc(-n3cccn3)cc2)n1,67.5% (active)
19,COc1ccc(C(=O)Nc2cnn(C(C)(C)C)c2)c(O)c1,-6.01%
20,CC1CCc2ccc(F)cc2N1S(=O)(=O)c1ccc(Cl)s1 (centres undefined),30.3%
21,Cc1cc(=O)[nH]c(-n2nc(C)cc2NC(=O)C2CCCCC2)n1,101% (active)
22,Oc1ccccc1Oc1ccc(Oc2ccccc2O)cc1,25.7%
23,COc1cc(C(=O)NCC(=O)Nc2nc3c(ccc4ccccc43)s2)cc(OC)c1OC,88.5% (active)
24,C=CCSc1nc(N)c(C#N)c(CC)c1C#N,58.6% (active)
25,O=C(NCc1ccc(OC(F)F)cc1)c1ccc(Cl)cc1,85.9% (active)
26,Cc1cc2cc(NC(=O)c3ccc(CN4CC[C@H](O)C4)cc3)ccc2o1,91.8% (active)

row,Compound,inhibition
1,Cc1ccccc1Cn1nc(-c2ccc3c(c2)OCO3)ccc1=O,91.3% (active)
2,ClC12CC3CC(C1)CC(c1nnc(-c4ccco4)o1)(C3)C2,12.4%
3,O=C(c1cnn(-c2ccc(F)cc2)c1)c1ccccc1O,42.7%
4,CC1=CC(=O)c2c(O)cccc2C1=O,102% (active)
5,Cc1nc2c(OCc3cc(Cl)cc(Cl)c3)cccn2c1N(C)Cc1cccs1,82.7% (active)
6,CCOC(=O)c1cc([N+](=O)[O-])nn1Cc1ccc(Cl)c(Cl)c1,19.4%
7,COC(=O)C(C)Sc1nc2sc3c(c2c(=O)n1Cc1ccccc1)CCC3 (centres undefined),83.9% (active)
8,Clc1ccc(-c2nn3c4cc(N5CCNCC5)ccc4nc3c3ccccc23)cc1,92.9% (active)
9,S=C1Nc2ccccc2C2CC=NN12 (centres undefined),55.7% (active)
10,C=CCN=c1scc(-c2ccco2)n1N=Cc1cc(OC)ccc1O,16%
11,Cc1ccccc1N1CCN(C(=O)CCc2nnc(CCCc3ccccc3)o2)CC1,26%
12,Cc1cccc(Nc2cc(N3CCN(CCCOc4ccccc4)CC3)ncn2)c1,50.3% (active)
13,Cc1nc(Cc2nnc(SCC(=O)c3ccc(Cl)s3)o2)cs1,9.62%
14,CCOC(=O)C1=C(C)N=c2s/c(=C/c3cccc([N+](=O)[O-])c3)c(=O)n2C1c1ccccc1F (centres undefined),-21.3%
15,COC(=O)COc1cc(Cl)c(Cl)cc1Cl,77.4% (active)
16,Cc1nn(CO)c(C)c1Sc1ccc(Br)cc1,36.4%
17,CCOc1coc(C(=O)NCCc2ccc(Cl)cc2)cc1=O,49.6%
18,CCN(c1ccc(C(=O)Nc2ccncc2)cc1)C(C)C,8.43%
19,CN1CCc2c(sc(NC(=O)CS(=O)(=O)c3ccccc3)c2-c2nc3ccccc3s2)C1,25.4%
20,O=C(c1ccccc1C(F)(F)F)N1CCC(c2nc(-c3ccc(Cl)cc3F)no2)CC1,15.5%
21,Cc1ccc(CSc2nc(CC(=O)NC(C)C)cs2)cc1,69.6% (active)
22,Cc1ccc(S(=O)(=O)CCC(=O)Nc2ccc(C)c(C)c2)cc1,68% (active)
23,CCc1ccc(CN(C)Cc2nc(Cc3ccccc3F)no2)cc1,71% (active)
24,CC(=NN=c1sc2ccccc2n1C)c1ccco1,1.85%
25,COc1cccc2c1OCCCN(Cc1nc(-c3ccc(C(F)(F)F)cc3)oc1C)C2,23.4%
26,CC(C)N(CC(=O)N(CCc1c[nH]c2ccccc12)Cc1ccc(C(C)(C)C)cc1)CC(O)COCc1ccco1 (centres undefined),53.8% (active)
